Screening results: PubChem, National Center for Advancing Translational Sciences (NCATS)
TRPML1 ag = agonists of human TRPML1 channel. TRPML1-expressing cells, Ca2+ dye fluorescence, FDSS. activation, % (test concentration not listed). 410,000 tested, 0.12% active. AID 624414; in the data active = activation above about 50%; inconclusive = mostly about 30% to 49%; also: 0% is about no effect
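Tetracycline-induced TRPML1-DL cells are seeded and incubated overnight before loading with a no-wash Ca2+ dye and quencher. Agonist activity is taken from the 110 s fluorescence read following compound pin-transfer on an FDSS, before EC80 54-4 challenge.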
Glioma ERSR ind = inducers of ER stress response in human glioma cells; U87-MG GRP78 promoter luciferase reporter, 16 h; Potency, µM, for inactives: top-dose activation, actives largely listed as activators; 420,000 tested, 0.02% active; AID 602332; also: potency is read from the fitted curve at half-maximal effect; series mostly up to about 76 µM; % of control where 0% means no effect; nearly all actives have a fitted effect of over 35% in size
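ERSR induction read as luciferase luminescence (Bright-Glo, 10 min at room temperature) in stably transfected human U87-MG glioma cells exposed to compounds for 16 h, using GRP78 as sensor.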
TRHR enhancer-1 = allosterically enhances the human TRH receptor; TRHR cells, fluo-8 calcium fluorescence, EC20 TRH enhancement; 360,000 tested, 0.66% active; P34981; enhancement, % at 2 µM; in the data active = enhancement above about 30%; also: 0% is about no effect
Target sequence (P34981 whole entry, looked up): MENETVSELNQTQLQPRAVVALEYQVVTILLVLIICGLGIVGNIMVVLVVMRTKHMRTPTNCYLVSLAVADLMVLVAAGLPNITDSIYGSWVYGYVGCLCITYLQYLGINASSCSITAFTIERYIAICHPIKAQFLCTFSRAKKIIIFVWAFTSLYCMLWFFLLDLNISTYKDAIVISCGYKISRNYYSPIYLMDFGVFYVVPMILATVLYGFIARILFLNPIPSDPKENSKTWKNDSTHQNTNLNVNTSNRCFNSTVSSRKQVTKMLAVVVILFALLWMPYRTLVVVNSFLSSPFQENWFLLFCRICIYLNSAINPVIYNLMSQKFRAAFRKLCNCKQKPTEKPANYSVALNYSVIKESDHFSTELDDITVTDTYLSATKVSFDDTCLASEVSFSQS
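Enhancer read-out: after compound pinning and an initial kinetic agonist-mode read, an EC20 of TRH (10 nM final) was injected and fluo-8 calcium signal (Ex 480/Em 530) followed at 1 s/cycle for 100 cycles in TRHR-expressing cells.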
TRPML1 inh = blocks the human TRPML1 channel; 390,000 tested, 0.02% active; activity change, negative = inhibition, % (test concentration not listed); AID 624415; TRPML1-inducible cells, Ca2+ dye fluorescence, FDSS; stronger effect = lower value; inhibition of EC80 agonist-evoked calcium signal; in the data active = activity change below about -50%; inconclusive = between about -30% and that limit;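 also: stimulus is agonist 54-4 at its EC80 concentration; % is scaled to controls: 0 for no effect and ±100 for the full control effect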
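TRPML1-DL cells, Tet-induced overnight (~16 h, 37 °C) at 1,500 cells/well, were loaded with Ca8 no-wash dye plus quencher for 45-90 min at room temperature. Compounds were pinned during FDSS kinetic reading; agonist 54-4 at EC80 (4 uM final) then added.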
TRHR agonist-1 = agonists of human TRH receptor | P34981 | TRHR cells, calcium flux fluo-8, FDSS agonist mode | activation, % at 2 µM | 360,000 tested, 0.18% active | AID 493084; in the data active = activation above about 30%; also: 0% is about no effect
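Read-out: compound-evoked intracellular calcium rise in TRHR cells, fluo-8 dye, kinetic FDSS fluorescence at 1 s/cycle following a 10-cycle baseline. Cells cultured overnight before dye loading (30 min–1.5 h, RT).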
TRHR enhancer-2 = confirmation of human TRH receptor allosteric enhancers | TRH receptor cell assay, enhancer confirmation qHTS | 970 tested, under 10 active | activity change, negative = inhibition, % at 46.1 µM | shares compounds with TRHR enhancer-1;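 also: compound effect scored on response to added TRH at EC20 of 10 nM; 0% is about no effect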
TRHR agonist-2 = human TRH receptor agonism confirmation. shares compounds with TRHR enhancer-1. TRHR-expressing cells, agonist activation read-out. Potency, µM (highest dose often 46.1 µM), without a hit: at the top dose activation, hits mostly activators. 970 tested, 8% active. AID 493078; also: potency is read from the fitted curve at half-maximal effect; 0% is about no effect; nearly all actives have a fitted effect of over 75% in size
Active calls of the source: *; ? = inconclusive; . = not tested or not shown; ! = not active in a repeat. Most compounds without a hit are left out; they make up all but 0.8% or so of the library. Unless noted, calls follow the shape of the dose curve; as a rule, active = well fitted curve in the direction sought with a large enough effect; inconclusive = small, poorly fitted or top-dose-only effect, or another doubt; inactive = no such curve, though single readings can be large; an effect the other way counts as inactive or inconclusive.

SMILES	TRPML1 ag	Glioma ERSR ind	TRHR enhancer-1	TRPML1 inh	TRHR agonist-1	TRHR enhancer-2	TRHR agonist-2
COC(=O)c1ccc(-c2cccc3c2OC(CNC(=O)/C=C/c2ccc(OC)c(OC)c2)C3)nc1 (configuration not stated)	.	0%	.	.	.	.	.
CCOc1ccccc1NC(=O)NC1CC2CCCC(C1)N2Cc1nnnn1CCc1ccccc1 (configuration not stated)	0	-2%	-1	-14	61*	-7	2%
O=C(NCc1ccccc1)c1ccc(C(=O)NCc2ccccc2)cc1	0	-4%	.	-22	.	.	.
CCOc1cc(/C=C2/SC(=S)N(CC3CCCO3)C2=O)ccc1O (configuration not stated)	0	0%	5	-4	43*	?	16µM*
CCn1c(-c2cccc(OC)c2)nc2cc(NC(C)=O)cc(C(=O)N(C)CC3COCCO3)c21 (configuration not stated)	.	-5%	.	.	.	.	.
Cc1cccc(C)c1NC(=S)N1CCC(c2ccccc2)C1 (configuration not stated)	0	-2%	49*	3	1	-15	0%
CC(=O)NC(CCC(N)=O)C(=O)O (configuration not stated)	.	-2%	.	.	.	.	.
CC(C)c1ccccc1N=C1SCCN1C1CCS(=O)(=O)C1 (configuration not stated)	-1	-4%	70*	0	0	1	?
CC(C)c1c(C(=O)N(C)Cc2cccc3ncccc23)cnn1-c1nccc(-c2ccccc2F)n1	.	-5%	.	.	.	.	.
CC1CCCCN1CCNC(=O)CN1C(=O)COc2ccccc21 (configuration not stated)	0	-6%	51*	0	0	5	1%
Cc1nc(-c2ccc([S+](=O)([O-])N3CCN([S+](=O)([O-])c4c(F)cccc4F)CC3)s2)cs1	.	.	4	.	0	.	.
Cc1ccc(C)c(NC(=O)C[n+]2ccccc2)c1	0	-5%	65*	0	0	4	-1%
Cc1cccc(CN2CCc3nnc(C(C)NC(=O)C4CCOCC4)n3CC2)c1 (configuration not stated)	.	-2%	.	.	.	.	.
O=C(O)C=C1CCN(c2ncc(C(F)(F)F)cc2Cl)CC1	4	0%	43*	21	0	-1	-1%
COc1ccc(C(=O)NCc2nnnn2-c2ccc(C)c(C)c2)cc1	-1	1%	68*	-1	-1	-3	0%
Cc1oc2cc3oc(=O)c(CC(=O)N[C@@H](C)C(=O)NC(Cc4ccc(Cl)cc4)C(=O)O)c(C)c3cc2c1C (some centres not stated)	.	-3%	44*	.	0	14	3%
Cc1ccccc1C(=O)N1CCN(c2ccc(NC(=O)c3cccnc3Cl)cc2)CC1	0	-5%	-1	-2	1	.	.
CC(=O)Nc1cc(C(=O)N2CC3(C)CC2CC(C)(C)C3)cc2ncn(CCc3ccccn3)c12 (configuration not stated)	.	-5%	.	.	.	.	.
Cc1c(O)c(S(=O)(=O)c2ccccc2)c(=O)n(-c2ccccc2)c1-c1ccccc1	-1	5%	0	1	0	.	.
CCn1c(CC(=O)Nc2ccccc2)n[nH]c1=S	0	-2%	52*	-2	0	0	-1%
Nc1nnc(COc2ccc(Br)cc2Br)s1	0	6%	-3	5	0	.	.
O=C(NCCc1ccc(Cl)cc1)c1cc(-c2ccccn2)nc2ccccc12	2	-7%	49*	46	0	-3	2%
O=C(COc1ncnc2ccccc12)NCCc1ccccc1	0	-8%	58*	9	0	-2	-1%
CCc1nnc(NC(=O)C2Cc3ccccc3CN2S(=O)(=O)c2ccc(C)cc2)s1 (configuration not stated)	4	5%	5	46	-1	.	.
CN(C)CCCNc1oc(-c2ccccc2Cl)nc1S(=O)(=O)c1ccc(F)cc1	0	-4%	57*	-10	2	?	?
COc1cc(=O)n2c(c1C(=O)NC(C)c1ccco1)CCN(Cc1ccnc3ccccc13)CC2 (configuration not stated)	.	0%	.	.	.	.	.
Cc1cccc(C)c1NC(=S)N1CCOCC1	0	-5%	3	33	1	.	.
